Measured values: PubChem BioAssay (EPA / NIEHS)
Values joined by “and” are separate entries in the source; they are usually repeats but may differ in a detail not shown here. Identical values can stand only once. Inconclusive results are not listed. Where a structure was tested more than once in an assay, its records may differ in their call. Active and inactive are the calls of the source. How the source made its calls: active means hit-call score of the fitted dose curve at least 0.9, where 1 is the maximum; inconclusive means response in the unintended direction; inactive means score below 0.9.

What was measured:
[1] = target: Estrogen receptor (Homo sapiens) + Estrogen receptor beta (Homo sapiens) (UniProt P03372+Q92731); assay: OT_ER_ERaERb_1440: Odyssey Thera (OT) 24-hour HEK293T Protein-Complementation Assay for Estrogen Receptor-alpha/-beta Homodimer (AID 2283356);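 further: heteromer of ER alpha and ER beta binding domains; hits raise reporter fluorescence and both agonists and antagonists give an increase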
How it was run: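 Fragment complementation between ER alpha (310-547) and ER beta (263-489) ligand-binding domains in HEK293T cells; signal read 24 h post-dosing by laser scanning cytometer. Gain of fluorescence relative to DMSO fitted.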

[2] = target: Estrogen receptor beta (Homo sapiens) (UniProt Q92731); assay: OT_ER_ERbERb_0480: Odyssey Thera (OT) 8-hour HEK293T Protein-Complementation Assay for Estrogen Receptor-beta/-beta Homodimer (AID 2283357);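 further: active means signal gain over DMSO baseline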
How it was run: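 Fluorescence gain from complemented reporter fragments on ER-beta LBD homodimer in HEK293T was quantified against DMSO controls after 8 h treatment, fixation in 4% formaldehyde and Draq5 staining.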

PGR (gene 5241) = PGR (gene 5241) (UniProt P06401); assay: NVS_NR_hPR: NovaScreen (NVS) Nuclear Receptor Binding Assay for human Progestron Receptor (PR) (AID 2283360);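 further: active means loss of bound radioligand signal versus DMSO baseline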
How it was run: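 Radioligand competition binding on receptor extracted from T47D cells, read by scintillation counting 18 h after dosing. Loss of signal versus DMSO; primary screen in duplicate at 25 uM, actives followed in concentration series.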

[3] = target: Peroxisome proliferator-activated receptor gamma (Homo sapiens) (UniProt P37231); assay: NVS_NR_hPPARg: NovaScreen (NVS) Nuclear Receptor Binding Assay for human Peroxisome Proliferator-activated Receptor gamma (PPARg) (AID 2283370)
How it was run: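 Fluorescence polarization readout of ligand binding to extracted human PPARg, measured at 2 h. Duplicate single-point screen at 25 uM, then concentration-series retesting; activity defined as signal loss versus DMSO.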

[4] = target: Retinoic acid receptor alpha (Homo sapiens) (UniProt P10276); assay: NVS_NR_hRAR_Antagonist: NovaScreen (NVS) Nuclear Receptor Binding Assay for human Retinoic Acid Alpha Receptor Antagonism (RAR) (AID 2283358)
How it was run: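 Chemicals were first tested in duplicate at 25 uM, then actives in concentration series, in a cell-free TR-FRET antagonist binding format. Measurements were taken 2 hours after dosing and loss of signal was evaluated against DMSO controls.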

[5] = target: Retinoic acid receptor alpha (Homo sapiens) (UniProt P10276); assay: NVS_NR_hRARa_Agonist: NovaScreen (NVS) Nuclear Receptor Binding Assay for human Retinoic Acid Alpha Receptor Agonism (RAR) (AID 2283361)
How it was run: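 Compounds screened at 25 uM, duplicate, then in concentration series if active. Detection: TR-FRET gain of signal versus DMSO after 2 h with cell-free extracted RARα.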

[6] = target: Glucocorticoid receptor (Homo sapiens) (UniProt P04150); assay: NVS_NR_hGR: NovaScreen (NVS) Nuclear Receptor Binding Assay for human Glucocorticoid Receptor (GR) (AID 2283363);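 on AC50: activity is loss of specific radioligand binding signal relative to DMSO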
How it was run: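 Single-readout cell-free binding: radioligand plus extracted receptor, 16-hour dosing, filter radiodetection; 25 uM duplicate primary, concentration series secondary.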

[7] = target: human Dopamine Transporter (DAT), SLC6A3 (gene 6531) (UniProt Q01959); assay: NVS_TR_hDAT: NovaScreen (NVS) Transporter Assay for human Dopamine Transporter (DAT) (AID 2283374);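 further: activity means loss of bound radioligand signal relative to DMSO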
How it was run: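 Extracted human SLC6A3 protein incubated 1 h with radioligand and test chemical; bound fraction separated on filters and counted. Single 25 uM duplicate screen preceded concentration-response follow-up; positive and negative controls on every plate.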

[8] = target: human Norepinephrine Transporter (NET), SLC6A2 (gene 6530) (UniProt P23975); assay: NVS_TR_hNET: NovaScreen (NVS) Transporter Assay for human Norepinephrine Transporter (NET) (AID 2283377);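 further: cell-free membrane protein extracted from CHO cells expressing human NET; displacement of radioligand from human NET seen as loss of scintillation signal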
How it was run: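 In this cell-free binding screen, chemicals at 25 uM (duplicate) compete with a radioligand for CHO-derived human NET over 1 hour, with filter-based radiodetection.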

[9] = target: human Thyroid Receptor Alpha (TRa), THRA (gene 7067) (UniProt P10827); assay: NVS_NR_hTRa_Antagonist: NovaScreen (NVS) Nuclear Receptor Binding Assay for human Thyroid Receptor Alpha Antagonism (TRa) (AID 2283362);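 further: activity is loss of signal relative to DMSO baseline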
How it was run: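 Actives from a duplicate 25 uM single-point screen were retested in concentration series. The cell-free antagonist-format binding assay was read by AlphaLISA chemiluminescence at 1 h, scored as signal loss relative to DMSO.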

[10] = target: Nuclear receptor subfamily 1 group I member 2 (Homo sapiens) (UniProt O75469); assay: NVS_NR_hPXR: NovaScreen (NVS) Nuclear Receptor Binding Assay for human Pregnane X Receptor (PXR) (AID 2283365);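 further: a drop in FRET signal versus DMSO baseline means the compound binds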
How it was run: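 Human PXR binding measured by TR-FRET in a cell-free format, 2 h exposure. Single-concentration duplicates at 25 uM preceded concentration-response retests of actives; endpoint fitted positively relative to DMSO, loss of signal indicating binding.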

[11] = target: human Peroxisome Proliferator-activated Receptor alpha (PPARa), PPARA (gene 5465) (UniProt Q07869); assay: NVS_NR_hPPARa: NovaScreen (NVS) Nuclear Receptor Binding Assay for human Peroxisome Proliferator-activated Receptor alpha (PPARa) (AID 2283359);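 further: activity means loss of TR-FRET signal versus DMSO baseline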
How it was run: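 One-hour incubation, cell-free extracted protein, TR-FRET binding readout; signal loss vs DMSO scored. Screen: 25 uM duplicates, confirmatory dose series for actives.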

[12] = tested on: guinea pig Dopamine Transporter (DAT), gene 100714898; assay: NVS_TR_gDAT: NovaScreen (NVS) Transporter Assay for guinea pig Dopamine Transporter (DAT) (AID 2283369);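 further: active compounds lower bound radioligand signal relative to DMSO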
How it was run: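 Radioligand displacement on membranes from guinea pig striatum, 2 h exposure, bound label counted by filtration and scintillation. Tested at 25 uM in duplicate, then actives in concentration series to 50 uM; DMSO as negative control.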

[13] = target: mouse Estrogen Receptor alpha (Era), Esr1 (gene 13982) (UniProt P19785); assay: NVS_NR_mERa: NovaScreen (NVS) Nuclear Receptor Binding Assay for mouse Estrogen Receptor alpha (Era) (AID 2283378);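 further: hit means loss of bound radioligand signal relative to DMSO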
How it was run: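 Filter radiodetection of radioligand displacement from extracted receptor protein, measured 18 h post-dose. Single 25 uM concentration in duplicate initially, with concentration-series follow-up. Binding loss fitted relative to DMSO.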

[14] = target: human Serotonin Transporter (SERT), SLC6A4 (gene 6532) (UniProt P31645); assay: NVS_TR_hSERT: NovaScreen (NVS) Transporter Assay for human Serotonin Transporter (SERT) (AID 2283372)
How it was run: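 Human platelet membrane preparation; displacement of radioligand from serotonin transporter measured after 1 h by filtration and scintillation counting. Single 25 uM duplicate screen, then concentration series for actives, with DMSO as negative baseline.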

[15] = target: rat Androgen Receptor (AR), Ar (gene 24208) (UniProt P15207); assay: NVS_NR_rAR: NovaScreen (NVS) Nuclear Receptor Binding Assay for rat Androgen Receptor (AR) (AID 2283366)
How it was run: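 Actives from a duplicate single-concentration (25 uM) primary run went on to concentration series. Displacement of radioligand was counted by filtration and scintillation, 18 h post-dose, using prostate extracts from testosterone-pretreated rats, with DMSO as baseline.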

[16] = target: guinea pig Sigma Receptor, Non-selective Binding, SIGMAR1 (gene 100135589) (UniProt Q60492); assay: NVS_OR_gSIGMA_NonSelective: NovaScreen (NVS) Nuclear Receptor Binding Assay for guinea pig Sigma Receptor, Non-selective Binding (AID 2283367)
How it was run: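 Test chemicals were screened in duplicate at 25 uM, then in concentration series if active, against radioligand binding to guinea pig brain membranes; filtration and scintillation counting at 1 h measured remaining bound ligand.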

[17] = tested on: rat Norepinephrine Transporter (NET), gene 83511; assay: NVS_TR_rNET: NovaScreen (NVS) Transporter Assay for rat Norepinephrine Transporter (NET) (AID 2283373)
How it was run: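 Competitive radioligand displacement at the rat NET using forebrain membrane preparations, 1 h incubation, filter-based scintillation readout. Primary testing in duplicate at a single 25 uM concentration; confirmed actives retested across concentrations.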

[18] = target: human Adenosine Transporter (Adot), SLC29A1 (gene 2030) (UniProt Q99808); assay: NVS_TR_hAdoT: NovaScreen (NVS) Transporter Assay for human Adenosine Transporter (Adot) (AID 2283368)
How it was run: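 Binding displacement on U937 extracted protein, read 1 h post-dose by filtration and scintillation counting. Primary duplicate test at 25 uM, then singleton concentration series with 50 uM top; DMSO baseline.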

Measured: AC50

Chain of Estrogen receptor (Homo sapiens) + Estrogen receptor beta (Homo sapiens) (P03372 whole entry, looked up, the tested form may be a part): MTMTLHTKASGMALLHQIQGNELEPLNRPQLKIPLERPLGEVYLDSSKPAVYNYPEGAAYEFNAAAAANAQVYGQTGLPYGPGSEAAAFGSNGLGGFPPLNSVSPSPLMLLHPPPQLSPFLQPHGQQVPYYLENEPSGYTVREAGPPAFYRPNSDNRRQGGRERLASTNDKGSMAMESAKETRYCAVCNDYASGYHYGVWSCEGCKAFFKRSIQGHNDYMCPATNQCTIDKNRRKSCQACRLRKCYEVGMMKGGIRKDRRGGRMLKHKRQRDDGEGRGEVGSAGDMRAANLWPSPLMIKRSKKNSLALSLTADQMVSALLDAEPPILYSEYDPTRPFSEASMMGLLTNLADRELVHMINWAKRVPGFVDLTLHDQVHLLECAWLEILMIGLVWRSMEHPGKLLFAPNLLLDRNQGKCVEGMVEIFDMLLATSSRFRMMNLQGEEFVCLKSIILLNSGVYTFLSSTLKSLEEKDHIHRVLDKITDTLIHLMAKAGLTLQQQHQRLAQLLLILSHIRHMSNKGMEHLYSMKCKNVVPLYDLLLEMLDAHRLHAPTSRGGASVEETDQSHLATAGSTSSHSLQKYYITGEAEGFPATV
Chain of Estrogen receptor (Homo sapiens) + Estrogen receptor beta (Homo sapiens) (Q92731 whole entry, looked up, the tested form may be a part): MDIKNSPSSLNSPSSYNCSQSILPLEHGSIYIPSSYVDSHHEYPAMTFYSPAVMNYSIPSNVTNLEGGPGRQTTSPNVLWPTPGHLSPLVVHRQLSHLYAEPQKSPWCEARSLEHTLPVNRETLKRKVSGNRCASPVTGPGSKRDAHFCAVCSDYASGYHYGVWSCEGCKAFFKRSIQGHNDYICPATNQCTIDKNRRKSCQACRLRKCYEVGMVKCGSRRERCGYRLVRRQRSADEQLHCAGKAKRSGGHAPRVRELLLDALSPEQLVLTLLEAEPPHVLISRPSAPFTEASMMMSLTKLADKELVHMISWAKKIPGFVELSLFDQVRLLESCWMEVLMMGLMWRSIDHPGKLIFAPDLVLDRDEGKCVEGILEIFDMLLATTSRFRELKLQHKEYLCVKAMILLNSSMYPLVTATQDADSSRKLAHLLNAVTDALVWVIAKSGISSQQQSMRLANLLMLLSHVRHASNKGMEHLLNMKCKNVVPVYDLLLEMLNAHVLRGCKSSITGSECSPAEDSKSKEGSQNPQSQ
Chain of mouse Estrogen Receptor alpha (Era), Esr1 (gene 13982) (P19785 whole entry, looked up): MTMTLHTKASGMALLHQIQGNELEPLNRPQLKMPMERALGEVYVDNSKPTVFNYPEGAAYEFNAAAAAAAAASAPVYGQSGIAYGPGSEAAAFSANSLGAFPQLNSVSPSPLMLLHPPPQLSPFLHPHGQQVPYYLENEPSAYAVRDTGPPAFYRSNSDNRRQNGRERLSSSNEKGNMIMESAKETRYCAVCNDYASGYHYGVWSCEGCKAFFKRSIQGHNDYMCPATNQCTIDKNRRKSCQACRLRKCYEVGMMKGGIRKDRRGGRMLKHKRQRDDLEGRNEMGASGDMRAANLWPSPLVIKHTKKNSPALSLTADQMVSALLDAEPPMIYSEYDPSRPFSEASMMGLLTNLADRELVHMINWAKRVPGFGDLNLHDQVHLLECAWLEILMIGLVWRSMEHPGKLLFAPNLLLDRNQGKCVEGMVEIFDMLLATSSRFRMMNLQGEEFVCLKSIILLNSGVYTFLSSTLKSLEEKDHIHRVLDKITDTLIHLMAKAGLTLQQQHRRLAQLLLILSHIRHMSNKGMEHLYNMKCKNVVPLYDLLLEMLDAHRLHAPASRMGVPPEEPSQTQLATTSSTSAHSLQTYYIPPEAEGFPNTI
Chain of human Dopamine Transporter (DAT), SLC6A3 (gene 6531) (Q01959 whole entry, looked up): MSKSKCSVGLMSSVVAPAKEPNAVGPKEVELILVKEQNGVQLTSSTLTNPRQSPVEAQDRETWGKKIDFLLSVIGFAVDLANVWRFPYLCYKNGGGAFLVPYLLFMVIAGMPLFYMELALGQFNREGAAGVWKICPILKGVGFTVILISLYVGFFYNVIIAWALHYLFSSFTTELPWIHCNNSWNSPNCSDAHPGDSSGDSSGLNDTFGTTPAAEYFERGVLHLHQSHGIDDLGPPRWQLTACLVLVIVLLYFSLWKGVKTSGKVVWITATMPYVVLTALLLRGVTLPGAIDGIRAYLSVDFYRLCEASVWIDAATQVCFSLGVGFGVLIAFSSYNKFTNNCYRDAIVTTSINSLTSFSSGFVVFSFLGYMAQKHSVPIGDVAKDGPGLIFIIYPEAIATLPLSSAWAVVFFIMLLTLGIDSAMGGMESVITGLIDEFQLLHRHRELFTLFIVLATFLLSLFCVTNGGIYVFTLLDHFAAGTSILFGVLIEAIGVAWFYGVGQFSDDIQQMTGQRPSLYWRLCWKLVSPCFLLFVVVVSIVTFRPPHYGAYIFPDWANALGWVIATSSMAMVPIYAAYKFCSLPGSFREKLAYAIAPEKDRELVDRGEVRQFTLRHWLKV
Chain of guinea pig Sigma Receptor, Non-selective Binding, SIGMAR1 (gene 100135589) (Q60492 whole entry, looked up): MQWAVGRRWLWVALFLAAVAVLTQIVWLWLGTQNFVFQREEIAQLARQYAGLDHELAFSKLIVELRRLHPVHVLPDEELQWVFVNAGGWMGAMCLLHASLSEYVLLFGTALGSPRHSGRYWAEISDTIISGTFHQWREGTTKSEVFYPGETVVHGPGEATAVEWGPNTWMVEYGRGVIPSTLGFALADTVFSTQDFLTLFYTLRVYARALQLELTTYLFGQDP
Chain of Estrogen receptor beta (Homo sapiens) (Q92731 whole entry, looked up, the tested form may be a part): as the sequence (Q92731 whole entry, looked up, the tested form may be a part) above
Chain of Peroxisome proliferator-activated receptor gamma (Homo sapiens) (P37231 whole entry, looked up): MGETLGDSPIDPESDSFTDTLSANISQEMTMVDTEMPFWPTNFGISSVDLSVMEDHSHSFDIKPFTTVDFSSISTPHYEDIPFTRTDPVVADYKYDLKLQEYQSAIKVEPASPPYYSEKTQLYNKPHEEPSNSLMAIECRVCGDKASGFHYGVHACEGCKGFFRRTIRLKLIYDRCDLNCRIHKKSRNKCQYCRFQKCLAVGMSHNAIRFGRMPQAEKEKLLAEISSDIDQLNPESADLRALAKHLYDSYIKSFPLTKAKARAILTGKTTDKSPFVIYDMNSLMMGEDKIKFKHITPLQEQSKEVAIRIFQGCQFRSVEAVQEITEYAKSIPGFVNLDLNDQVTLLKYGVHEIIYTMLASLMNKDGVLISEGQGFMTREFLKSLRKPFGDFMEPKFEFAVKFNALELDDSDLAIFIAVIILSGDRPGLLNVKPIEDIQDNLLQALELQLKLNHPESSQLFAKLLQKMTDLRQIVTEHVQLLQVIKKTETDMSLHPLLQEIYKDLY
Chain of Nuclear receptor subfamily 1 group I member 2 (Homo sapiens) (O75469 whole entry, looked up): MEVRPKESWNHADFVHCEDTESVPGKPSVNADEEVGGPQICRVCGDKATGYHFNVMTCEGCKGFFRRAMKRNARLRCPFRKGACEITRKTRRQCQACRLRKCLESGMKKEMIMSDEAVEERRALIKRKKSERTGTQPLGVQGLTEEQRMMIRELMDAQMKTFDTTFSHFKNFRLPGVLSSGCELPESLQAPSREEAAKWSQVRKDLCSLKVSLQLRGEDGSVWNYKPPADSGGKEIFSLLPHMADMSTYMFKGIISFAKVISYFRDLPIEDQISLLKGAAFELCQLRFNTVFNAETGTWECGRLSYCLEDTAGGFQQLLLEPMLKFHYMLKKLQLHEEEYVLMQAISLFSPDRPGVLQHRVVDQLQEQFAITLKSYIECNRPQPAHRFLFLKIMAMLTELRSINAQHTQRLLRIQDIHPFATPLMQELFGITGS
Chain of PGR (gene 5241) (P06401 whole entry, looked up): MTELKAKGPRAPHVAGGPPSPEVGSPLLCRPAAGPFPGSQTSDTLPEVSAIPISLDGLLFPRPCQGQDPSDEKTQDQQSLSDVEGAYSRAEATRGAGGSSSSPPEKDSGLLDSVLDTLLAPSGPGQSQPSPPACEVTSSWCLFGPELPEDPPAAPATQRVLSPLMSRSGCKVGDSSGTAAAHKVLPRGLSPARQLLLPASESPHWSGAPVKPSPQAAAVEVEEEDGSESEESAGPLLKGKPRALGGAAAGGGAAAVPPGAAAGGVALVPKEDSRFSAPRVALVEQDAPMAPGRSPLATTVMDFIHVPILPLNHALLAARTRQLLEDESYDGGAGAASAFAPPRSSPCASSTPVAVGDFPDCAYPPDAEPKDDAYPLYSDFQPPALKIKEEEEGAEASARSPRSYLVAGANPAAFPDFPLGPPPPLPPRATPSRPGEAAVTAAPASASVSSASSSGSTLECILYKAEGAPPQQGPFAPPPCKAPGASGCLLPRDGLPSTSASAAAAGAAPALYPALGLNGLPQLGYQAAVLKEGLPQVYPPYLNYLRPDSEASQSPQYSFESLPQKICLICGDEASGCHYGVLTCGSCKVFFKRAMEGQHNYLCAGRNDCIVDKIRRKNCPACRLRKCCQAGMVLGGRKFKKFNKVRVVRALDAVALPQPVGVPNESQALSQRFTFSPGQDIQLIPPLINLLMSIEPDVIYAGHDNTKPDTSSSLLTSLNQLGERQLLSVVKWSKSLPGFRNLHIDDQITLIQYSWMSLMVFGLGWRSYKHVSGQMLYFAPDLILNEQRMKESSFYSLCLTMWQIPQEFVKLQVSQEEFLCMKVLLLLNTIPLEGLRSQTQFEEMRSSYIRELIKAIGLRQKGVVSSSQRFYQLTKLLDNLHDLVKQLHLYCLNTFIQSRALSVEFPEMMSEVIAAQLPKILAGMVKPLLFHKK

OCCC(F)(F)C(F)(F)C(F)(F)C(F)(F)C(F)(F)C(F)(F)F
inactive: [1] | [2]

Cc1cc(CCN2CCN(c3nsc4ccccc34)CC2)cc2c1NC(=O)CC2(C)C
active: PGR (gene 5241) 36 µM
inactive: [1] | [2] | [3]

CCCCCCCCC(=O)O
inactive: [1]

c1ccc2c(c1)Cc1ccccc1-2
inactive: [1] | [2] | [4] | PGR (gene 5241)

Nc1cccc2c(N)cccc12
inactive: [1] | [2] | PGR (gene 5241) | [3]
active: [5] 20.5 µM | [6] 13.4 µM | [7] 6.65 µM | [8] 14.3 µM

C#C[C@]1(O)CC[C@H]2[C@@H]3CCC4=CC(=O)CC[C@@H]4[C@H]3CC[C@@]21C
inactive: [1] | [2] | [5] | [9] | [10] | [3]
active: [2] 25.7 µM and 31.6 µM and 17.8 µM

N#C[C@@H]1CC(F)(F)CN1C(=O)CNC1CC2CCC(C1)N2c1ncccn1 (some centres undefined)
inactive: [1] | [2] | [4]

CCCCC(CC)COC(=O)CCCCC(=O)OCC(CC)CCCC (centres undefined)
inactive: [1] | [2] | [5]

CCCOC(=O)c1ccc(O)cc1
inactive: [11] | [12] | [3]
active: [1] 15.5 µM | [2] 7.31 µM | [7] 15.3 µM | [8] 9.32 µM | [13] 25 µM

CCCCCCCCCCCCCCCS(=O)(=O)Oc1ccccc1
inactive: [1] | [2]

CC(=O)CC(C)(C)O
inactive: [1] | [2]

CC(C)(C)CC(C)(C)c1ccc(O)c(-n2nc3ccccc3n2)c1
inactive: [1] | [2]

CCCCCCCCOC(=O)CCCCCCCCC(=O)OCCCCCCCC
inactive: [1] | [2] | [11] | [14]

CCCCCCCCCCCCc1ccccc1S(=O)(=O)O
active: [4] 19 µM | PGR (gene 5241) 15.1 µM | [6] 2.47 µM | [15] 3.66 µM | [12] 37 µM | [3] 0.194 µM | [7] 16.6 µM | [8] 9.86 µM | [13] 18 µM
inactive: [1] | [2] | [9]

COc1ccc([N+](=O)[O-])cc1N
inactive: [1] | [2]

OC1CCC(C2CCCCC2)CC1 (centres undefined)
inactive: [1] | [2] | [11] | [5] | [13]
active: [1] 60.7 µM and 64.1 µM and 59.4 µM | [2] 25.6 µM and 31.9 µM and 26.9 µM | [16] 25 µM

O=C(O)c1ccccc1C(c1ccc(O)cc1)c1ccc(O)cc1
active: [6] 10.2 µM | [13] 7.92 µM and 7.1 µM
inactive: [1] | [2] | [10] | [15] | [3] | [13]

CC[C@H](C)[C@@H](C(=O)O)n1sc2ccccc2c1=O
inactive: [1] | [2] | PGR (gene 5241) | [6] | [10] | [3]

CCc1ccc(CCOc2ccc(CC3SC(=O)NC3=O)cc2)nc1 (centres undefined)
inactive: [1] | [2] | [11] | [16]

CC(C)(C)c1cc(C(C)(C)C)c(O)c(C(C)(C)C)c1
inactive: [11] | [3]
active: [1] 73.3 µM | [2] 29.3 µM

NC(=O)N(O)[C@@H]1C=C[C@H](Oc2cccc(Oc3ccc(F)cc3)c2)C1
inactive: PGR (gene 5241) | [14] | [17]
active: [1] 34.8 µM | [2] 50 µM | [16] 7.64 µM | [12] 7.24 µM | [7] 0.489 µM | [8] 15 µM

O=c1c(-c2ccc(O)cc2)coc2cc(O)ccc12
active: [5] 1.06 µM and 6.6 µM | [13] 421 nM [middle of 4 runs]
inactive: [5] | [15] | [3]

Cc1cc(C)c(O)c(C)c1
inactive: [11] | [16] | [3]

COC(=O)CCCCC(=O)OC
inactive: PGR (gene 5241)

CCC(=C(c1ccc(O)cc1)c1ccc(OCCN(C)C)cc1)c1ccccc1
active: PGR (gene 5241) 0.852 µM | [10] 1.85 µM | [15] 3.78 µM [middle of 4 runs] | [16] 0.598 µM | [12] 3.77 µM | [7] 1.48 µM | [8] 4.24 µM
inactive: [11] | [9] | [10] | [18] | [3]
